IDH1 R132H inh: inhibitors of human mutant IDH1 R132H | 390,000 tested, 0.093% active | Potency, µM (series often up to 76.6 µM), without a hit: top-dose activity change, negative = inhibition, usual class: inhibitors | O75874 | IDH1-R132H enzyme, NADPH consumption, diaphorase/resazurin fluorescence; also: % is scaled to controls: 0 for no effect and ±100 for the full control effect; nearly all actives have a fitted effect of over 65% in size
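IDH1-R132H (0.5 ug/mL dispensed) in pH 7.5 Tris buffer was preincubated 30 min with compound, then given a substrate mix of 0.016 mM NADPH and 2 mM alpha-KG for 80 min at room temperature; remaining NADPH was read by diaphorase/resazurin fluorescence.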
TrxR1 substrate: substrates of rat thioredoxin reductase 1; purified TrxR1 substrate turnover, NADPH consumption readout; AID 588456; 390,000 tested, 0.01% active; Potency, µM (doses to about 114 µM), inactives show top-dose activity change, negative = substrate turnover; also: % is scaled to controls: 0 for no effect and ±100 for the full control effect; nearly all actives have a fitted effect of over 50% in size
Target sequence (O89049 whole entry, looked up): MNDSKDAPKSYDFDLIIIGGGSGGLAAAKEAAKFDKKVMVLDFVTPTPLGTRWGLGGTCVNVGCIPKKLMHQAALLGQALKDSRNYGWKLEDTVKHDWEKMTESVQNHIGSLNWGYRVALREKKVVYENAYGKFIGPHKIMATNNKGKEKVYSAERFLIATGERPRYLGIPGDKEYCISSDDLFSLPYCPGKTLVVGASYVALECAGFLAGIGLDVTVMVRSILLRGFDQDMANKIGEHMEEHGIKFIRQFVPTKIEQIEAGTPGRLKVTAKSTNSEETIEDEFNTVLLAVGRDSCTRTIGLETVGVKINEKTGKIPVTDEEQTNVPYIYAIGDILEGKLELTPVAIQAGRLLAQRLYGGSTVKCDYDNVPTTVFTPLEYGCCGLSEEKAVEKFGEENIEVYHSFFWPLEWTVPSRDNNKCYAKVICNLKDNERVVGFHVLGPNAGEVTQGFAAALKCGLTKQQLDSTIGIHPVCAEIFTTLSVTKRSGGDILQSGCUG
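Rat TrxR1, dispensed at 90 nM, was prereduced with 400 uM NADPH (final) for 5 min at ~22 deg C, then incubated with compound 15 min before 400 uM selenite. A first-read NADPH fluorescence drop versus no-compound background flagged substrates.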
Mito fusion act: blocks mitochondrial division or promotes mitochondrial fusion. S. cerevisiae fusion-defective mutant growth rescue, CellTiterGlo 48 h. AID 485298. 320,000 tested, 0.23% active. Potency, µM (top dose mostly 46.1 µM), without a hit: at the top dose growth rescue (activation), most hits filed as activators; also: % of control where 0% means no effect; nearly all actives have a fitted effect of over 45% in size
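Growth-rescue viability read-out: after 48 h at the non-permissive 37C in glycerol/ethanol YPEG, yeast mitochondrial fusion mutants are measured by CellTiterGlo luminescence; compounds (23 nl pinned per well) restoring growth score as division inhibitors or fusion activators.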
Nrf2 block: Nrf2 pathway inhibition. AID 504444. 360,000 tested, 2.1% active. A549 ARE-Fluc reporter, luciferase luminescence, 18-24 h. Potency, µM (titrated, usually from 46 µM), without a hit: top-dose activity change, negative = inhibition, hits mostly inhibitors; also: % is scaled to controls: 0 for no effect and ±100 for the full control effect; nearly all actives have a fitted effect of over 60% in size
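Cells were seeded and rested 2 h, then exposed to compounds for 18-24 h. CellTiter-Fluor was read first as a viability measure. BugLite was added 15 min before the final luminescent read of ARE-luciferase activity in A549 cells.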
rTrxR1 inhibitor: blocks rat thioredoxin reductase 1 | AID 588453 | 390,000 tested, 1% active | recombinant rTrxR1, NADPH fluorescence consumption, selenite substrate | Potency, µM (highest dose often 114 µM), inactives show top-dose activity change, negative = inhibition, most hits filed as inhibitors | O89049; also: % is scaled to controls: 0 for no effect and ±100 for the full control effect; nearly all actives have a fitted effect of over 65% in size
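Rat TrxR1 (90 nM in the dispensed reagent) was pre-reduced with 400 uM NADPH for 5 min at room temperature, then incubated with compound for 15 min. After 400 uM selenite was added, NADPH fluorescence (Ex 340/Em 450 nm) was followed for 8 min.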
A549 tox: counter-screen for Nrf2 inhibitors: cytotoxicity in A549 cells; Potency, µM (titrated, usually from 46 µM), without a hit: at the highest dose activity change, negative = cytotoxicity, most hits filed as inhibitors; A549 ARE-Fluc cells, CellTiter-Fluor viability, 18-24 h; 390,000 tested, 0.16% active; also: % is scaled to controls: 0 for no effect and ±100 for the full control effect
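A549 ARE-Fluc cells in 5% FBS OPTI-MEM, 5000 cells/well, rested 2 h then exposed to compounds in concentration-response for 18-24 h at 37 °C. Viability by CellTiter-Fluor fluorescence (Ex 405/Em 525) after 30 min; luciferase luminescence (BugLite, 15 min, RT) read afterwards.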
Starred values were filed as active, the others as inactive; ? = inconclusive; . = no result shown; [ ] = remark or other dose. Most compounds without a hit are left out; they make up all but 3.1% or so of the library. Calls follow the shape of the dose curve; as a rule, active = well fitted curve in the direction sought with a large enough effect; inconclusive = small, poorly fitted or top-dose-only effect, or another doubt; inactive = no such curve, though single readings can be large; an effect the other way counts as inactive or inconclusive. Potency is read from the fitted curve at half-maximal effect.

SMILES	IDH1 R132H inh	TrxR1 substrate	Mito fusion act	Nrf2 block	rTrxR1 inhibitor	A549 tox
Cc1cc(C(=O)N2CCCC(C(=O)c3cccc(C(F)(F)F)c3)C2)n[nH]1 (stereo not drawn)	6%	-8%	3%	18µM*	2%	-16%
CN(C)c1ccc(/C=C2\C=Nc3ccccc32)cc1	.	-5%	.	.	6%	.
CC(=O)Nc1ccc(S(=O)(=O)O)c2cc(S(=O)(=O)O)c(N=Nc3ccc(N=Nc4ccc(S(=O)(=O)O)cc4)c4ccc(S(=O)(=O)O)cc34)c(O)c12	.	-17%	.	.	-21%	.
CS(=O)(=O)N1CCC(n2c(C(F)(F)F)nc3cccnc32)CC1	-15%	0%[57.1 µM]	.	?	2%[57.1 µM]	8%
CC(C)(C)N(Cc1ccccc1)C(=O)CSc1ncn[nH]1	2%	-2%	32µM*	0%	3%	0%
CCOCCCNC(=O)/C(C#N)=C/c1ccc([N+](=O)[O-])o1	-1%	-6%[57.1 µM]	-2%[9.22 µM]	26µM*	3.2µM*	?
CCCC(O)c1nc2ccccc2n1CCCCOc1ccc(OC)cc1 (stereo not drawn)	-1%	-10%	.	?	7%	6%
Cc1cc(C)cc(NC(=O)N2CCC(C(=O)c3ccc(F)cc3)CC2)c1	-4%	5%[57.1 µM]	-16%	15µM*	14%[57.1 µM]	-15%
CC1Cc2cc(S(=O)(=O)CCC(=O)Nc3ccc(OC(F)(F)F)cc3)ccc2N1C(=O)C1CC1 (stereo not drawn)	-6%	-2%	.	23µM*	10%	1%
Cc1ccc2oc(C(=O)N(C)Cc3ccc(C)o3)c(C)c2c1	6%	-5%	2%	6%	7.1µM*	3%
CCOC(=O)CC(=O)CSc1nc2c(sc(=S)n2-c2ccc(OCC)cc2)c(=O)[nH]1	6%	5%[57.1 µM]	?	-10%	-7%[57.1 µM]	-5%
CCc1cccc(NC(=O)Cn2c(=O)n(-c3cccc(Cl)c3)c(=O)c3c2c2cc(C)ccc2n3C)c1	15%	27%	.	9%[9.27 µM]	22%	-4%
CCOC(=O)N1CCC(NC(=O)c2ccc(CO)c(C(=O)NC3CCN(C(=O)OCC)CC3)c2)CC1	-1%	2%	-4%	4%	9%	0%
Cc1csc2c(N3CCN(C(=O)Nc4ccccc4)CC3)ncnc12	6%	11%[57.1 µM]	-6%	8.2µM*	5%[57.1 µM]	-3%
COc1ccc(NC(=O)c2ccco2)cc1NC(=O)COc1cc(C)ccc1C(C)C	10%	6%	.	18µM*	-14%	-19%
Clc1cccc(C2Nc3cccc4cccc(c34)N2)c1	-6%	0%	-1%	4%	25µM*	-8%
C/C=C1\COC(C(=O)NCc2cccc(OC)c2OC)(C(F)(F)F)C=C1C=C1CCCCC1 (stereo not drawn)	3%	-3%	.	?	5µM*	4%
Nc1ccc(S(=O)(=O)O)cn1	6%	7%	0%	8%	23%	-5%
Cc1ccc(N2CCN(C(=O)c3nn(C)c4c3CS(=O)(=O)c3ccccc3-4)CC2)c(C)c1	4%	0%	11µM*	0%	14%	-2%
Cc1ccc(S(=O)(=O)NCCc2cn3c(C)csc3n2)cc1	0%	1%[57.1 µM]	.	.	13%[57.1 µM]	-1%
COc1cc(-c2nc(Cn3nnc(C(=O)Nc4ccccc4C)c3C)c(C)o2)cc(OC)c1OC	0%	6%	.	-5%	12%	-8%
O=C(CCN1CCOCC1)c1ccc2c(c1)OCCO2	5%	7%	-2%	-6%	4µM*	-2%
CCCCN(C)C(=O)c1oc2ccc(S(=O)(=O)N3CCCCCC3)cc2c1C	8%	-7%	-8%	16µM*	16%	-13%
CC(C)(C)OC(=O)N1C2C=CC1C1=COCCN1C2=O (stereo not drawn)	.	-1%	.	22%	-20%	6%
O=C(CN1CCN(C(=O)c2ccco2)CC1)Nc1ccccc1	-8%	7%	1%	-14%	19%	-11%
SMILES	IDH1 R132H inh	TrxR1 substrate	Mito fusion act	Nrf2 block	rTrxR1 inhibitor	A549 tox
COc1cccc(Nc2ccccc2C(=O)O)c1	16%	8%[57.1 µM]	12%	?	18%[57.1 µM]	1%
COc1ccc(OC)c(NC(=O)C(OC(=O)CNC(=O)c2ccccc2)c2ccccc2)c1 (stereo not drawn)	.	.	.	-2%	.	-6%
COc1cccc(C(=O)Nc2ccncc2)c1OC	-2%	-3%	0%	23µM*	-5%	-4%
COc1ccc(-c2nc(S(=O)(=O)c3ccccc3)c(N3CCC(C)CC3)o2)cc1	10%	-2%	.	1%	10%	-4%
Cc1nc2ccc(NC(=O)c3cccc(S(=O)(=O)N(C)c4ccccc4)c3)cc2s1	5%	7%	?	21µM*	18%	?
CC1CCN(c2ccc(-c3cccc(NS(=O)(=O)c4cccs4)c3)nn2)CC1	31%	0%[57.1 µM]	.	.	24%[57.1 µM]	-18%
Cc1cccc(N2CCN(C(=O)Cn3nc(Cc4cccnc4)c4ccccc4c3=O)CC2)c1C	2%	-2%	.	16µM*	21%	-9%
CC(=O)c1cn(CC(=O)Nc2c(C)cccc2C)c2ccccc12	1%	-7%[11.4 µM]	-1%	9.2µM*	-6%[11.4 µM]	-11%
O=C(COc1ccccc1C(=O)Nc1ccccc1)Nc1cccc(Cl)c1	.	-6%	.	.	3%	.
Cc1cccc(NC(=O)C2CCN(S(=O)(=O)c3cccc4nsnc34)CC2)n1	5%	-3%	0%	?	0%	-2%
CC(C)c1ccc(S(=O)(=O)Nc2cc3c(cc2NCc2ccccc2)n(C)c(=O)n3C)cc1	-16%	11%	.	26µM*	8%	-10%
COc1ccc(Cc2nc3ccc(C(=O)NCCCN4CCN(C)CC4)cc3o2)cc1	10%	5%[57.1 µM]	.	.	11%[57.1 µM]	?
Cc1ccc(-c2nnc(SC(C)C(=O)NCc3ccco3)n2C)cc1 (stereo not drawn)	.	-5%	.	.	4%	.

Source: PubChem
